Inconclusive results are not listed. Active and inactive are the calls of the source. No cut-off is given here; in the data, nearly all actives have AC50 up to about 26 µM.

The assay in a line: viability loss in pontine glioma line – cell-based, SU-DIPG-XVII, MIPE5.0, CellTiter-Glo, qHTS, dose response (AID 1347060).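 For AC50: cells exposed to compound for 48 hours before viability readout.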 To be noted: CellTiter-Glo ATP luminescence. A general note: In ATP-based viability assays light output follows the ATP content of the culture.
On to `N#Cc1ccnc(N2C(=O)CC[C@H]2C(=O)N(c2cncc(F)c2)C(C(=O)NC2CC(F)(F)C2)c2ccccc2Cl)c1` (some centres undefined), for which the compound was called inactive.
For `Cc1ccc(-c2ccc3ncc4c(c3n2)n(C2CCN(C(=O)[C@H](C)O)CC2)c(=O)n4C)cn1`, the AC50 is 0.468 µM (active).
The same measure, in the same setting: the figure for `COc1ccc(N(C)c2nc(C)nc3ccccc23)cc1` is 0.00833 µM (active); for `C1=C/COCc2cc(ccc2OCCN2CCCC2)Nc2nccc(n2)-c2cccc(c2)COC/1` it is 2.95 µM (active).
On to `Cc1ncc(NC(=O)c2cccc(C(F)(F)F)c2)cc1-c1cnc(OC2CCOCC2)c(N2CCOCC2)c1`, for which the AC50 was 9.34 µM (active).
With `CCCC(CCC)C(=O)Nc1ccn([C@@H]2O[C@H](CO)[C@@H](O)C2(F)F)c(=O)n1`, the AC50 was 4.68 µM (active).
Consider `CN1C(=O)[C@@H](NC(=O)c2n[nH]c(Cc3ccccc3)n2)COc2ccccc21`, for which the compound was called inactive.
With `O=C(/C=C/c1ccc2ccc(C(F)(F)F)cc2n1)c1ccncc1`, the half-maximal activity concentration (AC50) was 4.17 µM (active).
On to `CC(C)n1cc(-c2ccc3c(c2)N(C)CC3)c2c(NS(=O)(=O)c3ccn(C)n3)ccnc21`, for which the result was inactive.
As to `CN1CCN(c2ccc(Nc3ncc4cc(C#N)c(=O)n(C5CCCC5)c4n3)cc2)CC1`, the concentration at half-maximal activity (AC50) is 3.72 µM (active).
The same measure, in the same setting: as for `CCn1c(=O)c(-c2ccc(-c3cncs3)cc2Cl)cc2cnc(Nc3ccc(N4CCN(C)CC4)cc3)nc21`, the figure is 3.32 µM (active).
For the compound `CS(=O)(=O)c1ccc(Oc2cc(F)cc(C#N)c2)c2c1[C@H](O)C(F)(F)C2`, the outcome was inactive.
For `Cc1ccc(NC(=O)NCc2ccc3c(c2)CN(C2CCC(=O)NC2=O)C3=O)cc1Cl` (centres undefined), the half-maximal activity concentration (AC50) is 0.00742 µM (active).
Still for that read-out and setting: as for `CNCCn1c(=O)c2cc(OC)c(OC)cc2c2cnc3cc4c(cc3c21)OCO4`, the figure is 0.0215 µM (active).
Regarding `NS(=O)(=O)NCCNc1nonc1C(=Nc1ccc(F)c(Br)c1)NO`, the result was inactive.
On to `C=CC(=O)N1CCC(Oc2cc3c(Nc4ccc(Cl)c(Cl)c4F)ncnc3cc2OC)CC1`, for which the AC50 is 6.61 µM (active).
On the same count and under the same terms, the figure for `NC(=O)/C(=C/n1cnc(-c2cc(C(F)(F)F)cc(C(F)(F)F)c2)n1)c1cncnc1` is 0.417 µM (active); for `C=C1C(=O)O[C@H]2C[C@H](C)C(/C=C/C(C)=O)=CC[C@H]12` it is 4.17 µM (active).
On the same count and under the same terms, the figure for `O=C1NC(=O)C(c2cnc3ccccn23)=C1c1cn2c3c(cc(F)cc13)CN(C(=O)N1CCCCC1)CC2` is 1.86 µM (active).
On the same count and under the same terms, as for `O=C(NC[C@H](O)CN1CCc2ccccc2C1)c1cc(NC2COC2)ncn1`, the figure is 23.5 µM (active).
As to `C[C@@H]1CC(=O)Nc2cccc(-c3cnn(C(C)(C)C)c3)c2N1`, the compound was called inactive.
In the case of `C[C@@H](Oc1cc(C(=O)Nc2ccc(C(=O)N3CCN(C)CC3)cc2)nnc1N)c1c(Cl)ccc(F)c1Cl`, the half-maximal activity concentration (AC50) is 0.118 µM (active).
Take `CC(C)N(CCCNC(=O)Nc1ccc(C(C)(C)C)cc1)C[C@H]1O[C@@H](n2ccc3c(N)ncnc32)[C@H](O)[C@@H]1O`: the compound was classed as inactive.
Regarding `Cc1cc(Oc2ccc3nc(COc4ccc(CC5SC(=O)NC5=O)cc4)n(C)c3c2)cc(C)c1N` (centres undefined), the compound was classed as inactive.
On to `OC1CCC([C@H](O)C[C@H]2c3c(F)cccc3-c3cncn32)CC1` (some centres undefined), for which the compound was classed as inactive.
Turning to `Cn1cc(-c2ccc(S(=O)(=O)n3ccc(/C=C/C(=O)Nc4ccccc4N)c3)cc2)cn1`, the concentration at half-maximal activity (AC50) is 1.48 µM (active).
On the same count and under the same terms, the figure for `Cc1ccc(NC(=O)Nc2nnc(Sc3ncnc4cc(OCCCN5CCOCC5)ccc34)s2)cc1` is 2.95 µM (active); for `Cc1[nH]c(/C=C2\C(=O)Nc3ccc(F)cc32)c(C)c1C(=O)NC[C@H](O)CN1CCOCC1` it is 13.2 µM (active); for `CN1CCN(Cc2ccc(Nc3ncc(Cl)c(Nc4ccccc4S(=O)(=O)N(C)C)n3)cc2)CC1` it is 0.191 µM (active).
Same read-out and setting: as for `O=S(=O)(Nc1ccc(-c2cccnc2)c2cccnc12)c1cccc(C(F)(F)F)c1`, the figure is 11.8 µM (active); as for `COc1cccc2c1C(=O)c1c(O)c3c(c(O)c1C2=O)C[C@@](O)(/C(CO)=N/NC(=O)CCCCCN1C(=O)C=CC1=O)C[C@@H]3O[C@H]1C[C@H](N)[C@H](O)[C@H](C)O1`, 1.05 µM (active).
As for `CC(C)(C)C(=O)CN1C(=O)[C@H](NC(=O)Nc2cccc(C(=O)O)c2)CN(C2CCCCC2)c2ccccc21`, the compound was called inactive.
Still for that read-out and setting: as for `CC(C)(NS(=O)(=O)c1ccc2c(Cl)cnc(N=C(N)N)c2c1)C(=O)O`, the entry is “inactive”.
On to `COC(=O)N(C)c1c(N)nc(-c2nn(Cc3ccccc3F)c3ncccc23)nc1N`, for which the compound was classed as inactive.
For the compound `C[C@H]1CN(C[C@H](Cc2ccccc2)C(=O)NCC(=O)O)CC[C@@]1(C)c1cccc(O)c1`, the compound was classed as inactive.
The same measure, in the same setting: the entry for `NC[C@@](O)(c1ccc(Cl)cc1)c1ccc(-c2cn[nH]c2)cc1` is “inactive”.
Consider `COc1cc2c3c(n(CCCNCCO)c(=O)c2cc1OC)-c1cc2c(cc1C3=O)OCO2`, for which the AC50 is 0.105 µM (active).
On the same count and under the same terms, as for `CCN1CCN(Cc2ccc(NC(=O)Nc3ccc(Oc4cc(NC)ncn4)cc3)cc2C(F)(F)F)CC1`, the figure is 7.42 µM (active).
On the same count and under the same terms, the figure for `Cc1cc(OCCCc2c3n(c4c(-c5c(C)nn(C)c5C)c(Cl)ccc24)[C@H](C)CN(c2cn(C)c4ccc(C(=O)O)cc24)C3=O)cc(C)c1Cl` is 0.833 µM (active).

One may read the AC50 as the concentration giving half of the maximal activity seen.
